Pf growth 96h: P. falciparum growth inhibition at 96 hour, primary screen for plastid delayed-death inhibitors. 320,000 compounds, 6.9% hits. AID 504834. P. falciparum luciferase reporter growth, 96 h. Potency, µM (titrated, usually from 28.7 µM), without a hit: at the top dose activity change, negative = inhibition, hits mostly inhibitors; further: potency means the concentration at half of the fitted maximal effect; on the % scale 0 is the no-effect control and ±100 the full control effect
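Erythrocytes infected with luciferase-expressing P. falciparum were dispensed at 2% hematocrit and 0.05% parasitemia (final), then incubated with compounds 96 hours at 37 C in 5% CO2. Luminescence after detection reagent addition reported growth.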
Shiga inhibitor: blocks Shiga toxin action in Vero cells | 290,000 compounds, 9.2% hits | Vero cells, Shiga toxin protein synthesis inhibition reporter | AID 2315 | inhibition, % at 38.7 µM; in the data active means inhibition mostly above about 28%, no sharp cut-off; inactive means mostly below about 43%; further: 0% is about no effect
CHX counter: affects cycloheximide protein synthesis inhibition readout, counter-screen | cell reporter, cycloheximide protein synthesis inhibition counterscreen | max response, % | 300,000 compounds, 12% hits | AID 2314; in the data active means max response mostly above about 13%, no sharp cut-off; inactive means mostly below about 14%; further: read at 38.3 µM for the half of the compounds with a filed dose; 0% is about no effect
Pf growth 48h: P. falciparum growth inhibition at 48 hours (one generation); P. falciparum luciferase growth in erythrocytes, 48 h; Potency, µM (top dose mostly 28.7 µM), inactives show top-dose activity change, negative = inhibition, actives largely listed as inhibitors; 310,000 compounds, 5.9% hits; further: potency means the concentration at half of the fitted maximal effect; on the % scale 0 is the no-effect control and ±100 the full control effect
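Luminescence readout; reporter = integrated firefly luciferase in P. falciparum. RBC culture at 2% hematocrit, 0.1% parasitemia final, 37 C/5% CO2; decreased signal taken as growth inhibition.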
An asterisk follows results filed as active; ? = inconclusive; . = no result shown; [ ] = dose if it differs, or a comment. This is a sample that favours compounds with a hit; in the whole collection about 21% have one here. Unless noted, the call rests on the fitted dose curve; in most records, active means well fitted inhibition curve with a large enough effect; inconclusive means small, poorly fitted or top-dose-only effect, or another doubt; inactive means no such curve, though single readings can be large or run the other way.

SMILES	Pf growth 96h	Shiga inhibitor	CHX counter	Pf growth 48h
CCN(CC)c1ccc(/C=N/NC(=O)c2ccc3c(c2)OCCO3)cc1	5%	115*	58*	?
CCOC(=O)c1sc2nc(-c3cccnc3)ccc2c1N	22%	84*	50*	191%
COc1ccc(OC)c(-c2cc(C(=O)Nc3c(C)nn(Cc4ccc(Cl)cc4)c3C)no2)c1	-20%	41	-1	?
Cc1cc(F)ccc1S(=O)(=O)Nc1ccccc1C(=O)Nc1ccccc1-c1nc2ccccc2[nH]1	1.9µM*	-9	16	9.3µM*
COc1ccc(-c2nnnn2C)cc1S(=O)(=O)Nc1ccc(C)cc1C	?	-17	1	-3%
O=C(Cc1ccc(Br)cc1)N1CCOCC1	?	23	11*	0%
COc1cccc(/C=N/NC(=O)c2cccs2)c1	234%	127*	47*	65%
O=C(CNC(=O)c1ccco1)NCC(=O)OCc1c(F)cccc1Cl	24%	0	-3	26%
Cc1c(CNCCc2ccccc2Cl)c(C(=O)O)c(C)n1-c1ccccc1	0%	32	17*	?
CCn1nc(NC(=O)c2ccco2)c2cc3cc(C)ccc3nc21	7%	28	9.8*	-11%
COc1ccc(-c2nnc(-c3ccc(F)cc3)o2)cc1	10%	90*	48*	236%
COc1ccc2nc(NC(=O)CSC3=NCCS3)sc2c1	-14%	55	32*	-2%
Nc1c(N(Cc2ccco2)C(=O)c2ccccc2F)c(=O)[nH]c(=O)n1Cc1ccccc1	-1%	.	.	?
O=[N+]([O-])c1ccccc1OCCNCc1ccccc1	14%	.	16*	99%
CC1CN(C(=O)c2cc(-c3ccncc3)nc3ccccc23)CC(C)O1 (configuration not stated)	-10%	.	.	-29%
CCOC(=O)c1c(NC(=O)COc2ccc3ccc(=O)oc3c2)sc(C(=O)N(C)C)c1C	11%	7	-1	2%
CSc1ccc(CN(C)C(=O)c2cc(=O)c3ccccc3o2)cc1	27%	11	-1	0%
O=C(N/N=C\c1ccccn1)c1ccccc1O	52%	120*	33*	?
CS(=O)(=O)NCc1ccccc1Br	42%	.	.	44%
CC(C(=O)Nc1ccc(C#N)cc1)N1CCN(C(=O)C2CC2)CC1 (configuration not stated)	-5%	.	.	10%
COc1ccc(/C=C2\SC(=O)N(CCNC(=O)C3CCN(S(=O)(=O)c4cccs4)CC3)C2=O)cc1	-31%	44*	35*	54%
COc1cc2c(cc1OC)CN(C(=O)C1CCCN1S(=O)(=O)c1ccc(C)cc1)CC2 (configuration not stated)	-28%	-1	-2	-9%
O=C(Oc1cc(=O)oc2ccccc12)c1cccnc1Cl	-5%	14	10	1%
O=C(/C=C/c1cccc([N+](=O)[O-])c1)NC1CC2CCC1C2 (configuration not stated)	59%	34	19*	19%
O=C(CN1C(=O)NC(Cc2ccccc2)C1=O)Nc1ccccc1OC(F)F (configuration not stated)	2%	.	.	6%
SMILES	Pf growth 96h	Shiga inhibitor	CHX counter	Pf growth 48h
CN(C)S(=O)(=O)c1ccc(C(=O)Oc2cc(=O)[nH]c3ccccc23)cc1	8.3µM*	-4	-4	12%
C(=N\Nc1nc2ccccc2[nH]1)/c1c[nH]c2ccccc12	26%	67*	54*	0.66µM*
O=C(NC1CCCC1)c1ncn[nH]1	6%	7	-1	-7%
CCCn1ncc2c(Nc3ccc(C)c(C)c3)ncnc21	-16%	110*	47*	63%
COc1ccc(S(=O)(=O)Nc2ccccc2C(N)=O)cc1OC	380%	-16	3	-1%
CN(C)c1nc(NCc2ccccc2)nc(N/N=C/c2ccc(Br)cc2)n1	?	2	-6	13µM*
CCc1ccc(C(O)(CC)C(CN2CCOCC2)c2ccccc2)cc1 (configuration not stated)	0%	3	-2	12µM*
CC(=O)c1cccc(NS(=O)(=O)c2ccc(NC(=O)N3CCCCC3)cc2)c1	10µM*	17	-2	4%
Cc1ccccc1OCC(=O)NNC(=O)C1CC(=O)N(c2ccc3c(c2)OCCO3)C1 (configuration not stated)	?	.	.	0%
CN(C)c1ccc(/C=N/NC(=O)c2ccc3c(c2)OCCO3)cc1	24%	48*	34*	11%
COc1ccccc1CNC(=O)COC(=O)c1cc(=O)[nH]c2ccccc12	-15%	.	.	-16%
CO/N=C/c1ccc(N2CCCC2)c([N+](=O)[O-])c1	47%	53	31*	233%
Cc1ccccc1S(=O)(=O)NCC1CCCO1 (configuration not stated)	35%	.	-2	17%
COc1ccc(-c2c(-c3ccccc3OC)sc3ccccc23)cc1	?	2	4	10%
O=S(=O)(Nc1nc2ccccc2nc1Cl)c1cccc(C(F)(F)F)c1	53%	32	18	2%
COc1cc(C)c(NC(=O)Cc2ccsc2)cc1OC	0%	12	0	0%
COc1ccc(-c2cc(N)n(S(=O)(=O)c3ccc(F)cc3)n2)cc1OC	22%	-5	4	.
COc1ccc(S(=O)(=O)NNC(=O)c2cc3cc4ccccc4nc3s2)cc1	-2%	3	8	?
CCN(CC)CCCNc1nc2cc(OC)c(OC)cc2c2nc(-c3ccccc3)nn12	22%	43	-1	2.3µM*
COc1cccc(OCc2cc(C(=O)NCCc3cccc(C)n3)no2)c1	?	9	11	2%
Brc1c(OCCOCCn2cncn2)ccc2ccccc12	?	27*	20*	71%
Cc1cc(NS(=O)(=O)c2ccc(NC(=O)C(C(C)C)N3C(=O)c4ccccc4C3=O)cc2)nc(C)n1 (configuration not stated)	46%	-10	-3	-5%
Cc1ccccc1-c1noc(-c2ccccc2F)n1	371%	68*	36*	.
CC1CCN(S(=O)(=O)c2ccc(C(=O)Nc3ncccc3O)cc2)CC1	5.2µM*	6	7	?
CCOC(=O)c1c(NC(=O)COC(=O)c2ccc(O)cc2)sc(C(=O)N(C)C)c1C	?	12	5	12µM*
SMILES	Pf growth 96h	Shiga inhibitor	CHX counter	Pf growth 48h
COC(=O)CSc1nnc(Cc2ccccc2)n1-c1ccc(C)cc1	8%	0	14*	36%
O=C(Nc1ccc(F)cc1)Nc1csc2ccccc12	?	97*	21*	?
CCOc1cc(C)nc(N2CCCC(C(=O)NCc3ccccc3F)C2)n1 (configuration not stated)	.	-17	-4	2.9µM*
O=C1CSC(=Nc2ccccc2Cl)N1	38%	23	16*	12%
Cc1cc(C)n2nc(SCC(=O)NC(=O)c3ccccc3Cl)nc2n1	24%	.	.	4%
O=C(NCCSCc1c(F)cccc1Cl)c1ccco1	-20%[5.75 µM]	119	29*	?
CCn1c(/C=C/c2cc[n+](C)cc2)nc2ccccc21	?	-7	-1	?
Brc1ccccc1/C=N/Nc1ccc2ccccc2n1	?	65*	44*	214%
